In PubChem BioAssay AID1159580 (chemical genetic matrix, 2015):
Out of some 5,500 compounds screened, about 2,000 (36%) were called active. About 18% were inconclusive and are not listed. Some of the results follow. A number with no mark means an inactive call. Rule as the data show it: active = normalized growth mostly below about 0.91 (no sharp cut-off); inconclusive = no clear call, values can overlap the other calls; inactive = mostly above about 0.92.

Assay: chemical genetic growth profiling, strain panel (AID 1159580);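 also: tested at 20 µM; growth read once vehicle control cultures reached saturation at 30 °C; 1 = growth at the plate median or of vehicle wells; lower values mean less growth of the strain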
Conditions: S. cerevisiae deletion strains, growth OD

## CCCCOC(=O)NS(=O)(=O)c1sc(CC(C)C)cc1-c1ccc(Cn2c(CC)nc3c(C)cc(C)nc32)cc1
Locus YAL013W, strain DEP1, active compounds read low
  normalized growth: 1
Locus YAL040C, strain CLN3, active compounds read low
  normalized growth: 1.01
Locus YCL061C, strain MRC1 (second series), active compounds read low
  normalized growth: 0.999
Locus YDR150W, strain NUM1, active compounds read low
  normalized growth: 1.01
Locus YDR363W, strain ESC2, active compounds read low
  normalized growth: 0.988
Locus YER002W, strain NOP16, active compounds read low
  normalized growth: 0.997
Locus YJR075W, strain HOC1, active compounds read low
  normalized growth: 0.999
Locus YNL128W, strain TEP1, active compounds read low
  normalized growth: 1
Locus YNL153C, strain GIM3, active compounds read low
  normalized growth: 0.923
Locus YNL175C, strain NOP13, active compounds read low
  normalized growth: 1
Locus YNL197C, strain WHI3, active compounds read low
  normalized growth: 1
Locus YNL224C, strain SQS1, active compounds read low
  normalized growth: 0.98
Locus YOR083W, strain WHI5 (second series), active compounds read low
  normalized growth: 0.919

## S=C(Nc1ccc(Cl)cc1)Nc1ccc(Cl)cc1
Locus YAR019C, strain CDC15, active compounds read low
  normalized growth: 0.912
Locus YBL105C, strain PKC1, active compounds read low
  normalized growth: 0.915
Locus YBR135W, strain CKS1, active compounds read low
  normalized growth: 0.938
Locus YBR136W, strain MEC1, active compounds read low
  normalized growth: 0.928
Locus YBR160W, strain CDC28, active compounds read low
  normalized growth: 0.926
Locus YDL017W, strain CDC7, active compounds read low
  normalized growth: 0.921
Locus YDL028C, strain MPS1, active compounds read low
  normalized growth: 0.935
Locus YDL101C, strain DUN1, active compounds read low
  normalized growth: 0.96
Locus YDL108W, strain KIN28, active compounds read low
  normalized growth: 0.933
Locus YDL132W, strain cdc53, active compounds read low
  normalized growth: 0.927
Locus YDL214C, strain PRR2, active compounds read low
  normalized growth: 0.855
Locus YDR052C, strain DBF4, active compounds read low
  normalized growth: 0.894 (active)
Locus YDR054C, strain cdc34, active compounds read low
  normalized growth: 0.912
Locus YDR226W, strain ADK1, active compounds read low
  normalized growth: 0.95
Locus YDR477W, strain SNF1, active compounds read low
  normalized growth: 0.861
Locus YER123W, strain YCK3, active compounds read low
  normalized growth: 0.791
Locus YER133W, strain GLC7, active compounds read low
  normalized growth: 0.828
Locus YFL009W, strain cdc4, active compounds read low
  normalized growth: 0.925
Locus YFL029C, strain CAK1, active compounds read low
  normalized growth: 0.92
Locus YFR003C, strain YPI1, active compounds read low
  normalized growth: 0.922
Locus YFR019W, strain FAB1, active compounds read low
  normalized growth: 0.864
Locus YFR028C, strain CDC14, active compounds read low
  normalized growth: 0.915
Locus YGR040W, strain KSS1, active compounds read low
  normalized growth: 0.847
Locus YGR052W, strain FMP48, active compounds read low
  normalized growth: 0.811
Locus YGR092W, strain DBF2, active compounds read low
  normalized growth: 0.703
Locus YHR030C, strain SLT2, active compounds read low
  normalized growth: 0.662 (active)
Locus YHR079C, strain IRE1, active compounds read low
  normalized growth: 0.807
Locus YHR082C, strain KSP1, active compounds read low
  normalized growth: 0.902
Locus YHR205W, strain SCH9, active compounds read low
  normalized growth: 0.881
Locus YIL147C, strain SLN1, active compounds read low
  normalized growth: 0.926
Locus YJL095W, strain BCK1, active compounds read low
  normalized growth: 0.814
Locus YJL128C, strain PBS2, active compounds read low
  normalized growth: 0.903
Locus YJL157C, strain FAR1, active compounds read low
  normalized growth: 0.827
Locus YJR016C, strain ILV3, active compounds read low
  normalized growth: 0.922
Locus YJR066W, strain TOR1 (second series), active compounds read low
  normalized growth: 0.83
Locus YJR066W, strain TOR1, active compounds read low
  normalized growth: 0.772
Locus YKL048C, strain ELM1, active compounds read low
  normalized growth: 0.944
Locus YKL067W, strain YNK1, active compounds read low
  normalized growth: 0.853
Locus YKL101W, strain HSL1, active compounds read low
  normalized growth: 0.888
Locus YKL193C, strain SDS22, active compounds read low
  normalized growth: 0.926
Locus YKL203C, strain TOR2, active compounds read low
  normalized growth: 0.871
Locus YLR113W, strain HOG1, active compounds read low
  normalized growth: 0.717 (active)
Locus YLR133W, strain CKI1, active compounds read low
  normalized growth: 0.839
Locus YLR403W, strain SFP1, active compounds read low
  normalized growth: 0.835
Locus YML070W, strain DAK1, active compounds read low
  normalized growth: 0.825
Locus YMR001C, strain CDC5, active compounds read low
  normalized growth: 0.922
Locus YMR205C, strain PFK2 (second series), active compounds read low
  normalized growth: 0.871
Locus YMR277W, strain FCP1, active compounds read low
  normalized growth: 0.918
Locus YNL006W, strain LST8, active compounds read low
  normalized growth: 0.937
Locus YNL020C, strain ARK1, active compounds read low
  normalized growth: 0.837
Locus YNL161W, strain CBK1, active compounds read low
  normalized growth: 0.918
Locus YNL183C, strain NPR1, active compounds read low
  normalized growth: 0.779
Locus YNL207W, strain RIO2, active compounds read low
  normalized growth: 0.893
Locus YNL222W, strain SSU72, active compounds read low
  normalized growth: 0.936
Locus YNL307C, strain MCK1 (second series), active compounds read low
  normalized growth: 0.783
Locus YOL078W, strain AVO1, active compounds read low
  normalized growth: 0.921
Locus YOL136C, strain PFK27, active compounds read low
  normalized growth: 0.848
Locus YOR061W, strain CKA2, active compounds read low
  normalized growth: 0.808
Locus YOR119C, strain RIO1, active compounds read low
  normalized growth: 0.878
Locus YOR231W, strain MKK1, active compounds read low
  normalized growth: 0.836
Locus YOR329C, strain SCD5, active compounds read low
  normalized growth: 0.923
Locus YPL031C, strain PHO85, active compounds read low
  normalized growth: 0.82
Locus YPL153C, strain RAD53, active compounds read low
  normalized growth: 0.845
Locus YPL204W, strain HRR25, active compounds read low
  normalized growth: 0.778
Locus YPL209C, strain IPL1, active compounds read low
  normalized growth: 0.923
Locus YPL256C, strain CLN2, active compounds read low
  normalized growth: 0.819 (active)
Locus YPR025C, strain CCL1, active compounds read low
  normalized growth: 0.932
Locus YPR106W, strain ISR1, active compounds read low
  normalized growth: 0.931
Locus YPR111W, strain DBF20, active compounds read low
  normalized growth: 0.931
Strain NNK1, active compounds read low
  normalized growth: 0.932
Strain TSCII, active compounds read low
  normalized growth: 0.906
